Screening data deposited in PubChem by Milwaukee Institute for Drug Discovery.
Shown are actives, neighbours in structure and some others; about 6.9% of the full set was active somewhere.
Cy5 interf NS3h: Cy5 fluorescence quenchers or enhancers, artefact control for HCV NS3 helicase inhibitor project, biochemical, ChemBridge library, Cy5 readout; Cy5-dT15 DNA with NS3h, fluorescence interference; actives lie on both sides; signal over control mean, under 1 quenches; fluorescence interference ratio at 100 µM; actives 6% (n = 16,000); AID 720488, 2013;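 active = compound fluorescence over control fluorescence at most 0.8, a quencher, or at least a set upper limit, an enhancer; inactive = ratio between 0.8 and the set upper limit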
HCV NS3h FP: HCV NS3 helicase inhibitors, primary screen, biochemical, fluorescence polarization, ChemBridge library | Hepatitis C virus NS3 helicase | NS3h Cy5-dT15 DNA binding | inhibition, % at 100 µM | actives 1.6% (n = 16,000);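 active = inhibition above the average over every tested compound plus 3 SD, cut at about 40% in these data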
HCV NS3h conf: HCV NS3 helicase inhibitors, retest, confirmation, biochemical, fluorescence polarization, ChemBridge library. AID 720485, 2013. inhibition, % at 100 µM. NS3h binding to Cy5-dT15 DNA. shares compounds with HCV NS3h FP. actives 20% (n = 240);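 active = percent inhibition of 50% or more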
SSB FP counter: E. coli SSB-DNA binding inhibitors, counter-screen for HCV NS3 helicase inhibitor project, biochemical, fluorescence polarization, selected ChemBridge compounds. E. coli SSB binding Cy5-dT15. shares compounds with HCV NS3h FP. actives 40% (n = 240). inhibition, % at 100 µM;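 active = inhibition of at least 50%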;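 note: displacers lower Cy5 polarization so higher inhibition means more SSB displaced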
Target sequence (P0AGE0 whole entry, looked up): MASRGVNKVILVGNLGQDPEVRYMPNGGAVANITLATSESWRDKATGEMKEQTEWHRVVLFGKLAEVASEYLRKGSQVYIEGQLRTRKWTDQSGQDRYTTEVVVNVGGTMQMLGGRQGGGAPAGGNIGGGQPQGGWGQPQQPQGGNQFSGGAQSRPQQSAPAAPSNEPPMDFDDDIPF
Cy5 SSB fluor CB: Cy5 fluorescence interference with SSB-bound oligo, artefact control for HCV NS3 helicase inhibitor project, biochemical, E. coli SSB, selected ChemBridge compounds | shares compounds with HCV NS3h FP | Cy5-dT15/E. coli SSB fluorescence interference; actives lie on both sides | actives 8% (n = 240) | fluorescence interference ratio at 100 µM;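 active = fluorescence interference ratio at or above 1.2, signal boosting, or at or below 0.8, signal quenching; inactive = ratio between 0.8 and 1.2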;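 note: ratio of compound well signal to mean negative control signal so 1 means no effect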
Cy5 interf conf: Cy5-DNA-NS3h complex fluorescence interference, confirmation, artefact control for HCV NS3 helicase inhibitor project, biochemical, ChemBridge library; shares compounds with HCV NS3h FP; Cy5-dT15 DNA/NS3h fluorescence interference counterscreen; fluorescence interference ratio at 100 µM, hits read low; actives 44% (n = 240); AID 720489, 2013;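 active = fluorescence interference ratio at or below 0.8 quencher or at or above a set limitenhancer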;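 note: ratio of compound fluorescence to mean of negative controls so 1 means no interference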
Active calls of the source: *.

SMILES | Cy5 interf NS3h | HCV NS3h FP | others
COc1cccc(OCCOc2c(Cl)cc(/C=C3/SC(=S)NC3=O)cc2OC)c1 | 0.97 | 70* | HCV NS3h conf=45;SSB FP counter=47;Cy5 SSB fluor CB=0.97;Cy5 interf conf=0.79*
O=C1/C(=C/c2ccccc2)SC(=S)N1/N=C\c1ccccc1 | 1 | 5
Cc1ccccc1N1C(=O)/C(=C/c2cc(C)n(-c3cccnc3)c2C)C(=O)NC1=S | 0.97 | 10
C=CCN1C(=O)NC(=O)/C(=C\c2ccccc2OCc2ccc([N+](=O)[O-])cc2)C1=O | 0.49* | 58* | HCV NS3h conf=27;SSB FP counter=26;Cy5 SSB fluor CB=0.97;Cy5 interf conf=0.66*
Cc1cc(CN2CCOCC2)c(O)c(C)n1 | 0.99 | 0
O=C1NC(=O)N(c2ccc(Cl)cc2)C(=O)/C1=C/c1ccc(O)c(Cl)c1 | 1 | 74* | HCV NS3h conf=21;SSB FP counter=34;Cy5 SSB fluor CB=0.97;Cy5 interf conf=0.86
CC(=O)Nc1ccc(S(=O)(=O)NC(C)C2C3CC4CC(C3)CC2C4)cc1 (stereo not given) | 1 | 18
O=C1NC(=O)C(=Cc2cccc(OCc3ccc(Cl)cc3Cl)c2)C(=O)N1 | 1 | 38 | HCV NS3h conf=23;SSB FP counter=17;Cy5 SSB fluor CB=1;Cy5 interf conf=0.74*
COc1ccc(OCCNc2cc(Cl)ccc2[N+](=O)[O-])cc1 | 1.1 | 6
Cc1ccc(C)n1-c1cc(C(=O)O)ccc1O | 1.4* | 96* | HCV NS3h conf=85*;SSB FP counter=104*;Cy5 SSB fluor CB=0.94;Cy5 interf conf=1
O=C1C=CC(=O)N1c1ccc([N+](=O)[O-])cc1Br | 0.92 | 88* | HCV NS3h conf=62*;SSB FP counter=0;Cy5 SSB fluor CB=0.94;Cy5 interf conf=0.76*
CCCCOC(=O)c1ccc(NC(=O)C2CC(C)=C(C)CC2C(=O)O)cc1 (stereo not given) | 1 | 3
O=C(Nc1cccc(I)c1)c1cc2ccccc2oc1=O | 0.96 | 8
O=C(CN1C(=O)/C(=C/c2ccc(Br)cc2)SC1=S)Nc1ncc(Cc2cccc([N+](=O)[O-])c2)s1 | 0.97 | 5
COC(=O)c1cc(C(=O)NCc2ccc(OC)cc2)cc([N+](=O)[O-])c1 | 0.96 | 10
COc1ccc(C2=C/C(=C/c3cccs3)C(=O)O2)cc1 | 1 | 27
C=CCOc1c(I)cc(/C=C2/C(=O)NC(=O)N(c3ccc(OC)cc3)C2=O)cc1OC | 1 | 8
O=[N+]([O-])c1ccccc1-c1nc(-c2cnc3ccccc3c2)c(-c2ccccc2)[nH]1 | 0.95 | 12
Cc1cc(C)cc(N2C(=O)NC(=O)/C(=C\c3ccc(I)o3)C2=O)c1 | 1.1 | 46* | HCV NS3h conf=39;SSB FP counter=92*;Cy5 SSB fluor CB=1;Cy5 interf conf=1
COc1ccc(OC)c(C2C3=C(CC(C)(C)CC3=O)OC3=C2C(=O)CC(C)(C)C3)c1 | 1.1 | 3
CCCCN(CCCC)S(=O)(=O)c1ccc(Cl)cc1 | 1.1 | -10
CCOC(=O)C1=C(C)N=c2s/c(=C\c3ccc(C)o3)c(=O)n2C1c1ccc(SC)cc1 (stereo not given) | 0.94 | 2
CC(N=C(NS(=O)(=O)c1ccccc1)c1ccccc1)C(=O)O (stereo not given) | 1 | -15
COc1cccc(/C=C2/C(=O)NC(=O)N(c3cc(C)cc(C)c3)C2=O)c1O | 1.1 | 16
Cc1ccc(-n2nc(-c3ccccc3)c3c2C(=O)C=CC3=O)cc1 | 0.92 | 44*
SMILES | Cy5 interf NS3h | HCV NS3h FP | others
Nc1cccc(C(=O)Nc2ccccc2)c1 | 0.99 | 1
COc1cc(/C=C2/SC(=S)NC2=O)cc(Cl)c1OCc1ccc(Cl)cc1Cl | 1 | 48* | HCV NS3h conf=12;SSB FP counter=55*;Cy5 SSB fluor CB=0.94;Cy5 interf conf=0.85
Cc1ccc(N2C(=O)C(Cl)=C(N3CCOCC3)C2=O)c(C)c1 | 1.2 | 37 | HCV NS3h conf=-4;SSB FP counter=-3;Cy5 SSB fluor CB=0.99;Cy5 interf conf=0.76*
CCOC(=O)c1ccc(N2NC(=O)/C(=C/c3cccc(OC)c3O)C2=O)cc1 | 0.85 | -2
CCc1ccc(NC(=O)C(=O)NCc2ccccc2OC)cc1 | 1 | 17
CN1CCN(c2ccc([N+](=O)[O-])c(NCc3ccc(Cl)cc3)c2)CC1 | 0.96 | 15
O=C(CSc1nc2ccccc2o1)c1ccc(-c2ccccc2)cc1 | 0.63* | 2
Cc1ccc2oc(-c3ccc(NC(=O)Cc4ccccc4)cc3O)nc2c1 | 1 | -18
Ic1cccc(/C=N\n2cnnc2)c1 | 1 | 0
COC(=O)c1ccccc1NC(=O)c1ccccc1NC(=O)c1ccc(OC)cc1 | 1 | 9
CN(C(=O)COc1ccc(Cl)cc1Cl)C1CCS(=O)(=O)C1 (stereo not given) | 1.1 | -1
CCOc1ccc(/C=C2\C(=O)NC(=S)N(c3ccc(C)cc3)C2=O)cc1Cl | 0.9 | 6
Cc1ccc(C(=O)N/C(=C\c2sccc2C)C(=O)NCc2ccco2)cc1 | 1.1 | 3
CCc1ccccc1NC(=O)[C@H]1CC=CC[C@H]1C(=O)O | 0.74* | 19
COc1ccc2occ(C(=O)c3ccc(N)cc3)c2c1 | 1.1 | 40 | HCV NS3h conf=7;SSB FP counter=19;Cy5 SSB fluor CB=0.87;Cy5 interf conf=0.85
COc1ccc(N(CC(=O)N2CCCC2)S(=O)(=O)c2ccccc2)cc1Cl | 1 | -6
CC(=O)Nc1ccccc1NC(=O)c1ccc(Br)cc1 | 1.2* | 9
COc1ccc(N2C(=O)C=CC2=O)cc1 | 0.77* | 84* | HCV NS3h conf=49;SSB FP counter=0;Cy5 SSB fluor CB=1;Cy5 interf conf=0.77*
COC(=O)c1cccc(NC(=O)c2ccc[n+]([O-])c2)c1 | 1.1 | 4
COc1cc(C=C2C(=O)NC(=O)NC2=O)cc(I)c1OCc1ccc([N+](=O)[O-])cc1 | 0.48* | 54* | HCV NS3h conf=16;SSB FP counter=31;Cy5 SSB fluor CB=0.91;Cy5 interf conf=0.59*
COc1ccc(NS(=O)(=O)c2ccc(NC(=S)NC(=O)c3sc4cc(F)ccc4c3Cl)cc2)nn1 | 0.98 | 63* | HCV NS3h conf=14;SSB FP counter=8;Cy5 SSB fluor CB=1;Cy5 interf conf=0.76*
COC(=O)c1cccc(N2C(=O)C=CC2=O)c1 | 0.95 | 46* | HCV NS3h conf=36;SSB FP counter=-2;Cy5 SSB fluor CB=0.98;Cy5 interf conf=0.73*
O=C1NC(=O)N(c2ccc(Cl)cc2)C(=O)/C1=C/c1ccc(I)o1 | 1.3* | 56* | HCV NS3h conf=26;SSB FP counter=78*;Cy5 SSB fluor CB=1.1;Cy5 interf conf=0.82
O=S(=O)(CCSc1ccc(Cl)cc1)OCC(F)(F)F | 0.97 | 5
Cc1ccc(OCC(=O)Nc2ccc(Cl)cc2C)c(Br)c1 | 0.99 | 6
SMILES | Cy5 interf NS3h | HCV NS3h FP | others
O=C(Nc1ccc(Cl)cc1)c1cc2ccccc2cc1O | 0.98 | 5
CCCOc1ccc(C(=O)Nc2ccc(Cl)cn2)cc1 | 1 | 7
O=C(Cc1ccc(Br)cc1)NCc1ccccc1 | 1.1 | 12
O=C(Nc1cc(Cl)cc(Cl)c1)c1cc(I)ccc1Cl | 1.1 | 2
Cc1ccc(C)n1-c1ccc(OCC(=O)O)cc1 | 1.4* | 82* | HCV NS3h conf=78*;SSB FP counter=95*;Cy5 SSB fluor CB=0.92;Cy5 interf conf=0.83
O=C1NC(=S)S/C1=C\c1ccc(-c2ccccc2C(=O)O)o1 | 0.87 | 62* | HCV NS3h conf=53*;SSB FP counter=110*;Cy5 SSB fluor CB=0.79*;Cy5 interf conf=0.91
COc1ccc(CN2CCN(S(C)(=O)=O)CC2)cc1OCc1ccccc1 | 1 | 5
CC1=C(C)CC(C(=O)NCCc2ccccc2)C(C(=O)O)C1 (stereo not given) | 0.98 | 1
